{
  "source": "PubChem BioAssay (Tox21)",
  "note": "Where “and” joins values, the source holds several entries; their conditions need not be identical. Equal values may be shown once. Records with an inconclusive call do not appear. Where a call stands in place of a potency, no number is given. Some structures have more than one record in an assay (separate samples or runs), and their calls can disagree. Calls of active or inactive are those of the source. The call rests on the fitted dose curve; in most records, active means well fitted cell-killing curve with a large enough effect in the repeat runs; inconclusive means weak or mixed curves; inactive means flat fitted curve, though single readings scatter. Potency means the concentration at half of the fitted maximal effect.",
  "data": [
    {"test": "qHTS RealTime-Glo MT Cell Viability Assay in HepG2 cells - 8 hour (AID 1224873); further: nearly all actives have a fitted effect of over 55% in size", "details": "RealTime-Glo luminescence; series mostly up to 76.8 µM", "source_text": "National Center for Advancing Translational Sciences [NCATS]\nNIH Chemical Genomics Center [NCGC]\nU.S. Environmental Protection Agency [EPA]\nNational Institutes of Environmental Health Sciences [NIEHS]\nNational Toxicology Program [NTP]\nU.S. Food and Drug Administration [FDA]\nMeasure of cell viability is critical in the cell-base assay. Analysis of cell viability is necessary for the characterization of cell responses to cytotoxic drugs and environmental stress. A RealTime-Glo MT Cell Viability Assay to monitor cell viability in real time of continues cell culture during 40 hours of compound treatment was used to screen Tox21 10K library compounds in HepG2 cells. The RealTime-Glo MT Cell Viability Assay is a nonlytic, homogeneous, bioluminescent method to measure cell viability in real time using a simple, plate-based method. The assay involves adding NanoLuc luciferase and a cell-permeant prosubstrate to cells in culture. Viable cells reduce the proprietary prosubstrate to generate a substrate for NanoLuc luciferase. This substrate diffuses from cells into the surrounding culture medium, where it is rapidly used by the NanoLuc Enzyme to produce a luminescent signal. The signal correlates with the number of viable cells, making the assay well suited for cytotoxicity studies.\nTox21 Assay Protocol Summary:\nThe mixture of HepG2 cell suspension and reagents were dispensed at 600cells/6 ul/well in 1536-well tissue culture treated black solid bottom plates using a Multidrop dispenser. After the assay plates were incubated at a 37 C/5% CO2 incubator for 5 hours, 23 nL of compounds dissolved in DMSO, positive and negative controls was transferred to the assay plate by a pintool work station. The plates were incubated at 37 C for 40 hours. The luminescence intensity were measured at 0h, 8h, 16h, 24h, 32h and 40h time points using ViewLux plate reader during compound treatment.", "values": [
      {"smiles": "CCCCCCCCCCCC(=O)OCC(C)OC(=O)CCCCC(=O)O", "note": "(stereo not given)", "Potency": "inactive"},
      {"smiles": "CCCCCCCCCCCCCC[N+](C)(C)C", "Potency": "18.8 µM (active) and 54.9 µM (active) and inactive"},
      {"smiles": "CCc1oc2ccccc2c1C(=O)c1cc(I)c(O)c(I)c1", "Potency": "inactive"},
      {"smiles": "Nc1ccc(C(=O)O)c(O)c1", "Potency": "inactive"},
      {"smiles": "C#Cc1ccc(-c2ccccc2F)cc1", "Potency": "inactive"},
      {"smiles": "O=C(O)c1cc(-c2ccc(F)cc2F)ccc1O", "Potency": "inactive"},
      {"smiles": "NC(=O)c1cccc([N+](=O)[O-])c1", "Potency": "inactive"},
      {"smiles": "O=C(O)O", "viability change, negative = cytotoxic": "-4.4% [at 6.97 µM] (inactive)"},
      {"smiles": "CC(=O)c1ccc(C(C)=O)cc1", "Potency": "inactive"},
      {"smiles": "S=c1nccc[nH]1", "Potency": "inactive"},
      {"smiles": "CCCC(=O)OC(C)(C)Cc1ccccc1", "Potency": "inactive"},
      {"smiles": "OC[C@@H](O)[C@@H](O)CO", "Potency": "inactive"},
      {"smiles": "CN(C)C(=O)COC(=O)Cc1ccc(OC(=O)c2ccc(N=C(N)N)cc2)cc1", "Potency": "inactive"},
      {"smiles": "CCC(CC)(CC(=O)Nc1cccc(/C=C/c2nc(C3CCC3)cs2)c1)C(=O)O", "Potency": "inactive"},
      {"smiles": "Nc1nc2c(ncn2COCCO)c(=O)[nH]1", "Potency": "inactive"},
      {"smiles": "CC(C)=CCC1=C(O)c2ccccc2C(=O)C1=O", "Potency": "inactive"},
      {"smiles": "Cc1cc(C(C)(C)C)cc(C)c1CC1=NCCN1", "Potency": "inactive"},
      {"smiles": "CC(=O)CC(=O)Nc1ccc(S(=O)(=O)O)cc1", "Potency": "inactive"},
      {"smiles": "C[C@H]1NCc2cc(-c3ccc4c(=O)c(C(=O)O)cn(C5CC5)c4c3OC(F)F)ccc21", "viability change, negative = cytotoxic": "-17% [at 15.8 µM] (inactive)"},
      {"smiles": "C=C(CC)C(=O)c1ccc(OCC(=O)O)c(Cl)c1Cl", "Potency": "inactive"},
      {"smiles": "CC(N=C(NC#N)Nc1ccncc1)C(C)(C)C", "note": "(stereo not given)", "Potency": "inactive"},
      {"smiles": "O=C(O)c1cccc(C(F)(F)F)c1", "Potency": "inactive"},
      {"smiles": "CN(C)Cc1cc(C(C)(C)C)c(O)c(C(C)(C)C)c1", "Potency": "inactive"},
      {"smiles": "C=C(C)C(=O)OCCCCCCCCCC", "Potency": "inactive"},
      {"smiles": "CC1=Nc2ccccc2C1(C)C", "Potency": "inactive"},
      {"smiles": "CN1CCCCC1CCN1c2ccccc2Sc2ccc(S(C)=O)cc21", "note": "(stereo not given)", "Potency": "inactive"},
      {"smiles": "Nc1nc(N)nc(-c2cc(Cl)ccc2Cl)n1", "Potency": "inactive"},
      {"smiles": "Nc1ccc(NCCO)c([N+](=O)[O-])c1", "Potency": "inactive"},
      {"smiles": "CN(C)c1ccc(C(=C2C=CC(=[N+](C)C)C=C2)c2ccc(N(C)C)cc2)cc1", "Potency": "19.4 µM (active) and 24.5 µM (active)"},
      {"smiles": "O=c1[nH]c(=O)n([C@H]2C[C@H](O)[C@@H](CO)O2)cc1F", "Potency": "inactive"},
      {"smiles": "Nc1nc(-c2ccccc2)cs1", "Potency": "inactive"},
      {"smiles": "Cc1ccc(O)c(O)c1", "Potency": "inactive"},
      {"smiles": "O=C1NC(=O)[C@@H]2CC=CC[C@H]12", "Potency": "inactive"},
      {"smiles": "CC(C)(C)NSc1nc2ccccc2s1", "Potency": "inactive"},
      {"smiles": "Cc1cc(-c2ccc(N=Nc3cc(S(=O)(=O)O)c4ccccc4c3N)c(C)c2)ccc1N=Nc1cc(S(=O)(=O)O)c2ccccc2c1N", "Potency": "inactive"},
      {"smiles": "CN1CCC[C@@H]1CCO[C@](C)(c1ccccc1)c1ccc(Cl)cc1", "Potency": "inactive"},
      {"smiles": "Cc1cccc(C(=O)O)c1O", "Potency": "inactive"},
      {"smiles": "CC(C)CCOC(=O)/C=C/c1ccccc1", "Potency": "inactive"},
      {"smiles": "CCCNCCC", "Potency": "inactive"},
      {"smiles": "CCCCCCCC", "Potency": "inactive"}
    ]}
  ]
}
